In the library only some 19% were active in any assay of this set; here they are far more common.
HT1080NT lethal: kills 2HG-producing HT-1080-NT fibrosarcoma cells | HT-1080-NT fibrosarcoma viability, CellTiter-Glo ATP luminescence, 48 h | Potency, µM (series often up to 46.1 µM), for the others: top-dose activity, negative = less viability, actives largely listed as cytotoxic | 360,000 compounds, 1.6% hits | AID 686970;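 also: NT is the 2HG producing partner of a matched IDH1 knockdown line; potency is read from the fitted curve at half-maximal effect; 0% = DMSO-treated cells and -100% = media-only wells without cells; nearly all actives have a fitted effect of over 55% in size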
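Viability by CellTiter-Glo luminescence after 48 h compound exposure at 37C of HT-1080-NT cells (750/well, RPMI, 5% FBS). % activity scaled between DMSO wells and medium-only wells, then curve-fitted and categorized by curve class.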
IL-1B inflam inh: blocks inflammasome-driven IL-1 beta release; THP-1 LPS/ATP IL-1B secretion, AlphaLISA, 16 h; stronger effect = lower value; activity change, % at 57.5 µM; 360,000 compounds, 4.7% hits; AID 743279; in the data active = activity change below about -50%; inconclusive = mostly about -30% to -49%
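THP-1 cells pretreated 1 hr with compounds (up to 57.5 uM final), then stimulated with LPS (250 ng/mL final) plus ATP (1.25 mM final); secreted IL-1B measured by AlphaLISA after 16 hr, decreased signal indicating inhibition.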
TDP1 cell noCPT: qHTS for Inhibitors of human tyrosyl-DNA phosphodiesterase 1 (TDP1): qHTS in cells in absence of CPT. DT40 Tdp1-/- hTDP1 cells, no CPT, ATP luminescence, 48 h. Potency, µM (titrated, usually from 46.2 µM), for the others: top-dose activity change, negative = growth inhibition, actives largely listed as inhibitors. 420,000 compounds, 15% hits. AID 686978, 2013; also: potency is read from the fitted curve at half-maximal effect; nearly all actives have a fitted effect of over 55% in size
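Compound effects on proliferation are scored in DT40 Tdp1-/-;hTDP1 cells in the absence of CPT. ATP levels (CellTiter-Glo luminescence) are recorded after a ≥48 hr, 37 °C incubation.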
DT40 TDP1 CPT: growth inhibition of DT40 Tdp1-/-;hTDP1 cells with camptothecin (screen for TDP1 inhibitors). chicken DT40 Tdp1-/-;hTDP1 cells + 20 nM CPT, ATP luminescence, 48 h. 420,000 compounds, 12% hits. Potency, µM (titrated, usually from 46.2 µM), for the others: at the top dose activity change, negative = growth inhibition, usual class: inhibitors; also: potency is read from the fitted curve at half-maximal effect; nearly all actives have a fitted effect of over 55% in size
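Chicken DT40 Tdp1-/- cells stably complemented with human TDP1 were seeded at 400 cells/well in medium containing 20 nM camptothecin, exposed to pin-transferred compounds, and grown at 37 °C for at least 48 hr. Viability was read as ATP luminescence.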
HT1080 IDH1KD tx: kills HT-1080 cells with IDH1 knockdown. HT-1080 IDH1 knockdown viability, ATP luminescence, 48 h. Potency, µM (highest dose often 46.1 µM), inactives show at the highest dose activity, negative = toxicity, actives largely listed as cytotoxic. 360,000 compounds, 2% hits. AID 686971;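 also: potency is read from the fitted curve at half-maximal effect; 0% = DMSO wells and -100% = cell-free medium wells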
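IDH1KD HT-1080 cells, 750/well, RPMI + 5% FBS; compound pinned after 2 h settling; 48 h, 37 °C; CellTiter-Glo luminescence; % activity normalised to DMSO and no-cell wells; curves fitted, classed by r2 and efficacy.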
The depositor's hits bear a star; u = inconclusive; x = no result shown; [ ] = dose if it differs, or a comment. Unless noted, calls follow the shape of the dose curve; as a rule, active = well fitted curve in the direction sought with a large enough effect; inconclusive = small, poorly fitted or top-dose-only effect, or another doubt; inactive = no such curve, though single readings can be large; an effect the other way counts as inactive or inconclusive. Unless noted, % is scaled to controls: 0 for no effect and ±100 for the full control effect.

SMILES | HT1080NT lethal | IL-1B inflam inh | TDP1 cell noCPT | DT40 TDP1 CPT | HT1080 IDH1KD tx
C[C@H](CO)N1C[C@H](C)[C@@H](CN(C)Cc2ccc(-c3ccccc3)cc2)Oc2c(NC(=O)Cc3ccccc3)cccc2C1=O | -8.1% | -23.5 | 23.1µM* | u | -18.9%
COc1ccc(O)c(/C=N/NC(=O)c2cc(=O)[nH]c3ccccc23)c1 | u | 224.2 | u | u | u
CCCCn1c(SCC(=O)N2c3ccccc3Sc3ccccc32)nc2c1c(=O)n(C)c(=O)n2C | -28.8% | u | 25.9µM* | u | u
COc1ccc(C(=O)Nc2ccc(S(=O)(=O)N3CCc4ccccc43)cc2)cc1 | -3.0% | -23.2 | 23.1µM* | 25.9µM* | u
N#C/C(=C\c1cccs1)c1nc2ccccc2[nH]1 | u | 19.8 | -43.2% | -18.5% | u
O=C(NCc1ccccc1)[C@@H]1C[C@H]1[C@@H](NP(=O)(c1ccccc1)c1ccccc1)c1ccccc1 | u | 0.0 | u | -27.3% | -1.8%
COc1c(N2CCN(C(=S)NCc3ccccc3)C(C)C2)c(F)cc2c(=O)c(C(=O)O)cn(C3CC3)c12 (centres undefined) | u | -6.7 | 23.1µM* | u | 18.4µM*
COc1ccc(CN(C)C(=O)/C=C/c2ccc(S(=O)(=O)N3CCCCCC3)cc2)cc1 | -11.1% | u | 23.1µM* | u | -6.8%
CNC(=O)c1ccc(CN(C)C(=O)/C=C/c2ccc(S(=O)(=O)N3CCCCCC3)cc2)cc1 | -7.2% | -3.6 | 23.1µM* | 23.1µM* | -16.8%
CCC1C(=O)NCCN1Cc1ccc2c(c1)CN(Cc1ccc(OC)c(OC)c1)CCO2 (centres undefined) | x | x | -24.7% | 0.3%[9.04 µM] | x
CC1C(=O)C(C)C(c2ccc([N+](=O)[O-])cc2)NC1c1ccc([N+](=O)[O-])cc1 (centres undefined) | -0.1% | -8.1 | 18.4µM* | u | -18.0%
CSc1nc(Nc2ccc(Cl)cc2)c(C#N)c(=O)[nH]1 | -3.7% | 17.4 | 17.2% | 0.6% | -7.3%
COc1ccc(N2CCN(C(=O)CSc3nnc(-c4ccco4)n3C)CC2)cc1 | 1.2% | 2.6 | -9.1% | 4.6% | -2.5%
O=C(NCc1nnc2n1CCN(Cc1cccc(C(F)(F)F)c1)CC2)c1ccncc1 | x | x | -14.9% | -21.7% | x
COc1cc2c(cc1OC)[C@H](C)N(C(=O)COc1ccccc1)CC2 | 6.0% | 6.3 | -20.8% | -29.2% | 7.2%
C=C1CC(Cn2cc(Br)c(=O)[nH]c2=O)(c2ccc(-c3ccccc3)cc2)OC1=O (centres undefined) | 2.31µM* | -2.4 | 0.0259µM* | 0.0326µM* | 1.64µM*
COc1nc(Nc2ccc([N+](=O)[O-])cc2)nc(NC(C)C)n1 | 3.3% | 13.9 | u | u | 6.2%
O=C(CN1CCN(C(C(=O)Nc2ccc(F)cc2)c2ccccc2)CC1)NC1CC1 (centres undefined) | -3.3% | -9.2 | 3.5% | -0.9% | 1.6%
COCCNc1nc2c(c(=O)n(C)c(=O)n2C)n1CCCc1ccccc1 | 0.9% | 23.8 | 10.3µM* | 14.6µM* | -1.2%
CSc1ccc(/C=C/c2nc3ccccc3n2S(=O)(=O)c2cccc(Cl)c2)cc1 | x | x | 10.3µM* | 13µM* | x
COc1ccc(CC(=O)Nc2nc(C(C)(C)C)cs2)cc1 | -9.9% | -108.0* | -29.4% | -18.6% | -16.8%
COCCn1c(SCC(=O)N2CCOCC2)nc2ccccc2c1=O | -1.9% | -9.2 | 0.1% | 4.6% | 6.3%
CCCCOc1ccc(C(=O)C(CN2CCOCC2)c2ccccc2)cc1 (centres undefined) | 13µM* | -97.8* | 14.6µM* | 13µM* | 16.4µM*
CCCNS(=O)(=O)c1ccc2c(c1)n(C)c(=O)n2C | -3.7% | 5.5 | -22.4% | -11.4% | 1.2%
O=C(NC1CCCCCC1)C1c2ccccc2C(=O)N1Cc1ccc(F)cc1 (centres undefined) | x | x | -24.2% | -19.3% | x
SMILES | HT1080NT lethal | IL-1B inflam inh | TDP1 cell noCPT | DT40 TDP1 CPT | HT1080 IDH1KD tx
COc1ccc(C(=O)N/N=C/c2ccc(OC)c(OS(=O)(=O)c3ccccc3)c2)cc1 | 1.5% | 0.0 | 16.4µM* | -60.1% | u
CC(C)Cn1c(SCC#N)nc2ccccc2c1=O | -1.3% | 4.2 | u | -17.7% | 11.0%
COc1ccc(N2C(=O)CC(c3cc(OC)c(OC)c(OC)c3)CC2=O)cc1 | -16.8% | 34.8 | 13µM* | 14.6µM* | 0.8%
O=C(c1ccc(C(F)(F)F)cc1)C1CCCN(C(=O)CCN2CCCO2)C1 (centres undefined) | 15.1% | 23.1 | u | -24.8% | 6.3%
COc1ccc(-n2c(SCC(=O)Nc3ccc(NC(C)=O)cc3)nc3ccccc3c2=O)cc1 | u | -2.6 | -23.2% | 13µM* | -29.3%
OC[C@@H]1CN(Cc2ccc(Cl)cc2)C[C@H](n2cnc3c(N4CCOCC4)ncnc32)O1 | u | 20.5 | -17.5% | u | 2.8%
O=C(NCc1ccccn1)C1CC(c2ccc(Cl)c(Cl)c2)=NO1 (centres undefined) | -20.4% | 32.9 | 20.6µM* | u | u
Cc1ccc(C(=O)N/C(=C\c2cccs2)c2nc3ccccc3[nH]2)cc1 | -8.6% | 24.2 | u | 16.4µM* | -7.9%
O=C(Nc1ccc(NC(=O)c2cccs2)cc1)c1ccc2c(c1)OCO2 | u | -16.0 | -28.5% | u | 11.6µM*
C=CCN(C(=O)CCC(=O)Nc1cc(C)on1)C(C(=O)NC1CCCC1)c1ccc(C)cc1 (centres undefined) | -1.1% | -6.2 | -26.7% | u | -3.8%
CCOC(=O)c1sc2nccc(N(C)C)c2c1N=CNOCc1c(F)cccc1Cl | -24.7% | -3.2 | 23.1µM* | u | -23.6%
O=C(O)C1CCCCC1C(=O)Nc1ccccc1Cl (centres undefined) | 7.5% | 84.5 | -13.1% | -14.9% | 3.9%
COc1ccc(-c2cc(C#N)nc(Oc3ccc(Cl)cc3)n2)cc1 | 6.3% | -5.1 | -0.6% | -1.0% | -1.2%
O=C(O)C1OC(Oc2cc3oc(-c4ccccc4)cc(=O)c3c(O)c2O)C(O)C(O)C1O (centres undefined) | 3.1% | 0.8 | u | 23.1µM* | 9.2%
O=C(NCc1ccccc1)c1onc(CSc2ccc(Cl)cc2)c1C(=O)NCc1ccccc1 | 6.8% | -27.3 | u | u | 5.7%
O=c1cc(Cn2ccnc2)c2cc(O)ccc2o1 | 1.0% | 0.0 | 25.1% | -16.4% | 4.5%
O=C(Nc1cccc(-c2nc3ccccc3o2)c1)c1cccnc1 | -10.6% | 10.6 | 20.6µM* | u | -6.3%
